From PubChem BioAssay (NCI)
The panel holds about 83,000 compounds, 20% with a hit somewhere; the sample as a whole holds those more often.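 Note: values are percent growth. 100 is the growth of untreated cells, values between 100 and 0 indicate rising inhibition; between -100 and 0 indicates cell death.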 The source made the active and inactive calls. How the source made its calls: active means growth percent below 10; inactive means the rest.

Columns and labels:
Test in all cases: NCI-60 one-dose screen, 48 h (100 = growth as untreated, 0 = no growth, -100 = all killed)
Details in all cases: 10 µM
EKVX NSCLC = test system: EKVX NSCLC
SN12C renal = test system: SN12C renal
UO-31 renal = test system: UO-31 renal
TK-10 renal = test system: TK-10 renal
ACHN renal = test system: ACHN renal
CAKI-1 renal = test system: CAKI-1 renal
A498 renal = test system: A498 renal
CCRF-CEM leukemia = test system: CCRF-CEM leukemia
MOLT-4 leukemia = test system: MOLT-4 leukemia
SK-MEL-2 melanoma = test system: SK-MEL-2 melanoma

Measured: growth

CN(C)CCCN1c2ccccc2CCc2ccc(Cl)cc21
inactive: EKVX NSCLC 70.5% | SN12C renal 61.5% | UO-31 renal 47.3% | TK-10 renal 71.3% | ACHN renal 69.2% | CAKI-1 renal 51.6% | A498 renal 39.9% | CCRF-CEM leukemia 60.5%

C[C@H]1[C@H](OC(=O)CCC(=O)O)O[C@@H]2O[C@]3(C)CC[C@H]4[C@H](C)CC[C@@H]1[C@@]24OO3
active: UO-31 renal 9.64%
inactive: EKVX NSCLC 29.2% | SN12C renal 33.3% | TK-10 renal 46.8% | ACHN renal 27% | CAKI-1 renal 16.7% | A498 renal 80.6% | CCRF-CEM leukemia 39.7% | MOLT-4 leukemia 14.8%

Cc1cc(C(C#N)c2ccc(Cl)cc2)c(Cl)cc1NC(=O)c1cc(I)cc(I)c1O (configuration not stated)
inactive: EKVX NSCLC 41.2% | SN12C renal 31% | UO-31 renal 79.8% | TK-10 renal 65.3% | ACHN renal 79.8% | CAKI-1 renal 38.7% | CCRF-CEM leukemia 19.1% | MOLT-4 leukemia 15.3%
active: A498 renal -37%

CCn1c(CSc2nc3ccccc3c(=O)n2CCc2ccccc2)n[nH]c1=S
inactive: SK-MEL-2 melanoma 103% | SN12C renal 104% | UO-31 renal 76.5% | TK-10 renal 98% | ACHN renal 96.8% | CCRF-CEM leukemia 83.9% | MOLT-4 leukemia 71%

Cc1ccc(-c2c3c(N)nc(-c4cccnc4)nc3nc3c2c(C)nn3-c2ccccc2)cc1
inactive: SK-MEL-2 melanoma 61.6% | SN12C renal 82.8% | UO-31 renal 65.8% | TK-10 renal 94.6% | ACHN renal 40% | A498 renal 74.8% | MOLT-4 leukemia 93.6%

C#C[C@]1(O)CCC2C3CCc4cc(OC5CCCC5)ccc4C3CC[C@@]21C (some centres not stated)
inactive: EKVX NSCLC 86.3% | SN12C renal 70.9% | UO-31 renal 72.5% | TK-10 renal 86.9% | ACHN renal 73.3% | CAKI-1 renal 42% | A498 renal 85.1% | CCRF-CEM leukemia 85.4% | MOLT-4 leukemia 59.8%

COc1cc(-c2ccc(N=Nc3ccc4c(S(=O)(=O)O)ccc(N)c4c3O)c(OC)c2)ccc1N=Nc1ccc2c(S(=O)(=O)O)ccc(N)c2c1O
inactive: SK-MEL-2 melanoma 102% | SN12C renal 123% | TK-10 renal 121% | ACHN renal 103% | A498 renal 124% | CCRF-CEM leukemia 105% | MOLT-4 leukemia 122%

COc1ccc(-c2nn(-c3cccc(Cl)c3)cc2-c2c(C#N)c(N)n(N)c(=O)c2C#N)cc1
inactive: SK-MEL-2 melanoma 77.4% | SN12C renal 68.9% | TK-10 renal 59.8% | ACHN renal 87.2% | CCRF-CEM leukemia 56.8%

Nc1cc(-c2ccncc2)c[nH]c1=O
inactive: EKVX NSCLC 84.1% | SN12C renal 104% | UO-31 renal 82.5% | TK-10 renal 99.9% | ACHN renal 102% | CAKI-1 renal 99.5% | A498 renal 73.3% | CCRF-CEM leukemia 113% | MOLT-4 leukemia 77.4%

COc1ccc(-c2nc(-c3nc4ccc(C)cc4[nH]3)cc3c2[nH]c2ccccc23)cc1
inactive: SN12C renal 28.5% | TK-10 renal 45% | ACHN renal 26.8% | CAKI-1 renal 44.4% | A498 renal 68% | CCRF-CEM leukemia 29.4% | MOLT-4 leukemia 21.9%
active: SK-MEL-2 melanoma 9.81%

O=C(CNc1nnc(-c2cccnc2SCc2ccccc2)s1)Nc1nc(Cl)cc(Cl)n1
inactive: EKVX NSCLC 112% | SN12C renal 103% | UO-31 renal 77.4% | TK-10 renal 125% | ACHN renal 119% | CAKI-1 renal 102% | A498 renal 121% | CCRF-CEM leukemia 102% | MOLT-4 leukemia 95.4%

CCN(CC)CCCC(C)N=C(C1=C(C(=NC(C)CCCN(CC)CC)c2cccc(OC)c2)C(=O)NC1=O)c1cccc(OC)c1 (configuration not stated)
active: SK-MEL-2 melanoma -53.7% | UO-31 renal -97.2% | TK-10 renal -31.1% | ACHN renal -64% | CAKI-1 renal -57.9% | CCRF-CEM leukemia -21.4% | MOLT-4 leukemia -15.7%
inactive: A498 renal 18.7%

CCCCCC(=O)O[C@]1(C(C)=O)CCC2C3CCC4=CC(=O)CC[C@]4(C)C3CC[C@@]21C (some centres not stated)
active: MOLT-4 leukemia -23.1%
inactive: EKVX NSCLC 27.1% | SN12C renal 21.5% | UO-31 renal 18.1% | TK-10 renal 40.4% | ACHN renal 24% | CAKI-1 renal 18.6% | A498 renal 19.4% | CCRF-CEM leukemia 21%

CC(C)[N+]1(C)C2CC[C@@H]1CC(OC(=O)C(CO)c1ccccc1)C2 (some centres not stated)
inactive: EKVX NSCLC 105% | SN12C renal 103% | UO-31 renal 90.7% | TK-10 renal 107% | ACHN renal 105% | CAKI-1 renal 88.4% | A498 renal 92.4% | CCRF-CEM leukemia 92.3% | MOLT-4 leukemia 121%

COc1ccc(-c2nn(-c3cccc(Cl)c3)cc2/C=C2\NC(=S)N(c3ccc(Cl)cc3)C2=O)cc1
active: SK-MEL-2 melanoma -26.3% | MOLT-4 leukemia -22.9%
inactive: SN12C renal 20.4% | UO-31 renal 53.6% | TK-10 renal 27.7% | ACHN renal 51.1% | CCRF-CEM leukemia 21.9%

Cc1cn(-c2cc(F)cc(NC(=O)c3ccc(C)c(Nc4nccc(-c5cccnc5)n4)c3)c2)cn1
active: TK-10 renal -36.3% | ACHN renal -22.3%
inactive: SK-MEL-2 melanoma 64.4% | SN12C renal 20.9% | CCRF-CEM leukemia 45.6%

Cc1cn(-c2cccc(NC(=O)c3ccc(C)c(Nc4nccc(-c5cccnc5)n4)c3)c2)cn1
active: SN12C renal -4.51% | UO-31 renal -22.6% | TK-10 renal -46.3% | ACHN renal -31.9% | MOLT-4 leukemia 5.78%
inactive: SK-MEL-2 melanoma 75.8% | CCRF-CEM leukemia 25%

O=C1C=C(Nc2cccc(Br)c2)c2ccccc2C1=O
active: SK-MEL-2 melanoma 7.56%
inactive: SN12C renal 53.6% | TK-10 renal 89.8% | ACHN renal 50.8% | A498 renal 88.6% | CCRF-CEM leukemia 81.4% | MOLT-4 leukemia 81%

CCCCC1(O)CCCCC1
inactive: SK-MEL-2 melanoma 112% | SN12C renal 103% | UO-31 renal 99.1% | TK-10 renal 94.3% | ACHN renal 101% | A498 renal 115% | MOLT-4 leukemia 93.5%

CSc1nc(S(C)(=O)=O)nc2[nH]c(=O)[nH]c12
inactive: SK-MEL-2 melanoma 106% | SN12C renal 95.9% | TK-10 renal 119% | ACHN renal 97.7% | A498 renal 118% | CCRF-CEM leukemia 117% | MOLT-4 leukemia 116%

OC[C@H]1OC([S-])[C@H](O)[C@@H](O)[C@@H]1O.[Au+] (some centres not stated)
inactive: EKVX NSCLC 106% | SN12C renal 98.5% | UO-31 renal 99.4% | TK-10 renal 124% | ACHN renal 105% | CAKI-1 renal 108% | A498 renal 174% | CCRF-CEM leukemia 61.5% | MOLT-4 leukemia 75.9%

CC(=O)/C(=C/c1ccc(Br)cc1)C(=O)c1ccccc1
inactive: SK-MEL-2 melanoma 107% | SN12C renal 69.1% | UO-31 renal 57.4% | ACHN renal 56.1% | CAKI-1 renal 80.2% | A498 renal 91.6%
active: CCRF-CEM leukemia -7.34% | MOLT-4 leukemia -5.12%

CCCCC(CC)CN=C(N)NC(N)=NCCCCCCN=C(N)NC(N)=NCC(CC)CCCC (configuration not stated)
active: EKVX NSCLC -80.9% | SN12C renal -85.3% | UO-31 renal 4.54% | TK-10 renal -15.3% | ACHN renal 4.41% | CAKI-1 renal -17.3% | A498 renal -31.3% | CCRF-CEM leukemia -54% | MOLT-4 leukemia -73.7%

CCc1cc(Cl)c(OC)c(C(=O)NCC2CCCN2CC)c1O (configuration not stated)
inactive: EKVX NSCLC 82.4% | SN12C renal 92.5% | UO-31 renal 61.4% | TK-10 renal 104% | ACHN renal 88.5% | CAKI-1 renal 72.2% | A498 renal 70.1% | CCRF-CEM leukemia 96% | MOLT-4 leukemia 88%

Cc1ccc(C2=NN(c3ccc(S(C)(=O)=O)cc3)C(=O)CC2)cc1
active: SK-MEL-2 melanoma 6.35%
inactive: SN12C renal 39.7% | UO-31 renal 41.1% | TK-10 renal 67% | ACHN renal 54.5% | CCRF-CEM leukemia 14.9% | MOLT-4 leukemia 20%

CC(=O)Nc1ccc(S(=O)(=O)N/N=C(\C)c2ccc(C)cc2C)cc1
inactive: SK-MEL-2 melanoma 93.1% | SN12C renal 110% | TK-10 renal 108% | ACHN renal 95.3% | A498 renal 112% | CCRF-CEM leukemia 103% | MOLT-4 leukemia 97.7%
